Results as given in PubChem BioAssay (NCI).
Compounds without any hit were thinned out: in the full panel of roughly 79,000, 15% have a hit. Unmarked numbers belong to inactive results. Active and inactive are the calls of the source. Cut-off read from the data, not from the text of the source: active = growth inhibition above about 70%; inactive = the rest.

Key:
[1] = NCI Yeast Anticancer Drug Screen. Data for the rad50 strain (AID 155);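 note: 0% = growth of vehicle-only cultures of the same strain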; details: S. cerevisiae rad50 strain growth inhibition; at 50.0 µM; stronger effect = higher value
Outline: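 Readout: growth inhibition relative to vehicle-treated cultures. Compound exposure was carried out in a genetically defined yeast strain deficient in DNA damage repair.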

[2] = NCI Yeast Anticancer Drug Screen. Data for the mec2-1 strain (AID 157); details: S. cerevisiae mec2-1 strain, at 50.0 µM, stronger effect = higher value
Outline: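 Mutant yeast (mec2-1) grown with compound; growth inhibition relative to vehicle control reported.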

[3] = NCI Yeast Anticancer Drug Screen. Data for the sgs1 mgt1 strain (AID 161);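 note: 0% = growth of cultures given vehicle only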; details: S. cerevisiae sgs1 mgt1 strain, at 50.0 µM, stronger effect = higher value
Outline: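 Percent growth inhibition was derived by comparing compound-exposed mutant yeast with vehicle-exposed cultures. The strain carries alterations in DNA damage repair.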

[4] = NCI Yeast Anticancer Drug Screen. Data for the cln2 rad14 strain (AID 165);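 note: 0% = growth equal to vehicle treated cultures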; details: S. cerevisiae cln2 rad14 strain, at 50.0 µM, stronger effect = higher value
Outline: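 Readout is yeast growth inhibition versus vehicle-treated controls, using a strain with cln2 and rad14 alterations exposed to compound.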

[5] = NCI Yeast Anticancer Drug Screen. Data for the bub3 strain (AID 167); details: S. cerevisiae bub3 mutant strain, at 50.0 µM, stronger effect = higher value
Outline: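 Readout: yeast growth inhibition, expressed relative to vehicle-only wells. The test organism is a mutant strain from a panel with lesions in DNA repair or checkpoint genes.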

[6] = NCI Yeast Anticancer Drug Screen. Data for the mlh1 rad18 strain (AID 175); details: S. cerevisiae mlh1 rad18 strain growth inhibition; at 50.0 µM; stronger effect = higher value
Outline: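 Genetically defined yeast (DNA repair-deficient) exposed to compounds; growth inhibition determined relative to vehicle.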

Compound | growth inhibition [1] | growth inhibition [2] | growth inhibition [3] | growth inhibition [4] | growth inhibition [5] | growth inhibition [6]
O=c1nc(NO)cnn1C1OC(CO)C(O)C1O (configuration not stated) | 13.7% | -0.2% | 16.4% | -26.4% | -11.8% | 11.7%
O=C(C[n+]1ccccc1)NNC(=O)/C(=C/c1ccc2c(c1)OCO2)NC(=O)c1ccccc1 | -5.95% | 3.4% | -13.7% | 21.3% | -3.95% | 10.1%
O=C(c1ccccc1)C1CCCCN1C(=O)c1ccccc1 (configuration not stated) | -13.8% | -8.3% | -4.6% | -17.3% | 27.9% | -21.9%
O=C(OCC(OC(=O)c1ccccc1)C(OC(=O)c1ccccc1)C(OC(=O)c1ccccc1)C(COC(=O)c1ccccc1)OC(=O)c1ccccc1)c1ccccc1 (configuration not stated) | 22.1% | 10% | 10.7% | 5.55% | -5.45% | 7.65%
O=C(NC1CCCCC1Cl)C1CCCCC1 (configuration not stated) | 17.1% | 18.6% | 2.15% | 5.4% | -6.7% | -14.8%
Cc1cc(OCCCC[N+](C)(C)Cc2ccc(Br)o2)c(C(C)C)cc1Cl | 99.5% (active) | 99.5% (active) | 99.2% (active) | 99.3% (active) | 99.2% (active) | 99.3% (active)
Cc1cn(C2CC(C)N(CCO)O2)c(=O)[nH]c1=O (configuration not stated) | -8.1% | -1.35% | -16.8% | -11.6% | -14.9% | -74.2%
Nc1cc(C(F)(F)F)cc(C(F)(F)F)c1 | -6.2% | 1.6% | -0.85% | 16.6% | -1.4% | -10.4%
Cc1ccc(C)c(NC(=O)Oc2ccc(C(=O)OCc3ccccc3)cc2)c1 | 66.8% | 90.8% (active) | 74.9% (active) | 40.5% | 96.5% (active) | 89.5% (active)
CCC(C)SC1=NC(N)=NC2=NC=NC21 (configuration not stated) | -11.6% | -2.85% | -9.3% | -21.8% | 6.05% | 4.25%
CCCCCOC(c1cc2c(cc1Br)OCO2)C(C)Br (configuration not stated) | 8.9% | 22.1% | 10.8% | 19.4% | 22.8% | 13.5%
CN(C)C(=O)C1(C)CC2CCC1C2 (configuration not stated) | -2.25% | -15.3% | -8.65% | 13.9% | 2.8% | -0.75%
CC(=O)OCC1(C)NC(=O)c2ccccc2O1 (configuration not stated) | 8.2% | 20.2% | 6.9% | 8.15% | 9.7% | 22.4%
N#Cc1nc(CCC(C(=O)O)N2C(=O)c3ccccc3C2=O)oc1N (configuration not stated) | 3.55% | 15.2% | -12.1% | -0.55% | -9.15% | -46.9%
O=C(O)c1cnc(Cl)c(Br)c1 | -12.1% | -3.35% | 6.7% | -17.9% | -27.1% | 2.5%
OCCCCC(c1ccc(O)cc1)c1ccc(O)cc1 | 17% | -52.3% | 8.8% | 25.1% | -18.9% | -14.7%
COc1ccccc1/C=C/c1nc2ccccc2o1 | 47.6% | 19.7% | 56.1% | 13.6% | 59.8% | 53%
CC(C)(C)NC(=O)NCCCl | 1% | -11.4% | -2.45% | -33.9% | 2.95% | 5.35%
N#CCCN(CCC#N)C(=O)Nc1cccc2ccccc12 | 10.2% | -9.15% | 5.7% | 12.8% | -2.25% | -16.5%
O=C1CCSCCC(=O)Nc2ccccc2N1 | 3.6% | 0.85% | 16.6% | 20.4% | 17.9% | -65.4%
COc1ccc(NC(=O)CC(=O)N2N=C(N(CCC#N)c3ccccc3Cl)CC2c2ccccc2)cc1 (configuration not stated) | -13.4% | -23.6% | -1% | 10.7% | -4.55% | -28.9%

Compound | growth inhibition [1] | growth inhibition [2] | growth inhibition [3] | growth inhibition [4] | growth inhibition [5] | growth inhibition [6]
O=C1C2C3C=CC(O3)C2C(=O)N1CCN1CCCCC1 (configuration not stated) | -0.75% | -4.8% | -0.65% | 6.5% | -2.15% | -6.05%
COc1ccc(C(=CC2=CC(=O)C3=C(CCCC3)C2=O)c2ccc(OC)cc2)cc1 | 19.8% | -4.25% | -4.6% | -3.7% | 0.55% | 7.2%
CCOC(=O)/C=C(/O)CC(=O)OCC.[Cu+2] | -11.8% | -1.8% | -5.7% | -21% | -17.1% | -0.45%
COc1nc2[nH]ccc2c(=O)n1C | -10.9% | -20.1% | -9.1% | 10.3% | -10.4% | 17.4%
CN1CCC(c2ccccc2)(C(O)(c2ccccc2)c2ccccc2)CC1 | 3.15% | 1.25% | -6% | 12.1% | 0.65% | 12.7%
CCCCC1=C(C)CCC1=O | 17.9% | 8.9% | 8.7% | 6.55% | 2.85% | 4.85%
N#CCCN(CCc1ccccn1)CN1C(=O)c2ccccc2C1=O | 10% | -4.85% | -3.75% | -7.45% | 3.25% | -13.2%
O=C(Cc1nccc2c1[nH]c1ccccc12)OC1C#CCSCC#C/C=C\1 (configuration not stated) | -0.55% | 17.8% | 9.5% | -14.7% | 12.3% | -1.15%
Cn1c(=O)c(C#N)c2n(C)c3ccccc3n2c1=O | 64.8% | 17.4% | 13.8% | 2.25% | -36.1% | -0.15%
CCCCn1c(-c2ccccc2)cs/c1=N\N=C1C=C(C(C)(C)C)C(=O)C(C(C)(C)C)=C1 | 12.2% | -13.9% | 0.05% | -35.2% | -16.9% | 16.9%
CCOC(=O)CN1CC(C2=C(O)CN(CC(=O)OCC)C2=O)=CC1=O | 0.75% | 9.7% | -12.6% | 29.1% | 9.55% | -27%
Cc1c(C)c(C)c(Br)c(C)c1C | -6.7% | -5.05% | -14% | -17.6% | 1.15% | 0.65%
O=C1NC(=O)C(=C/C=C/C=C\C2C(=O)NC(=O)NC2=O)C(=O)N1 | -15.1% | -38.4% | -10.1% | 2.1% | -23.1% | -10.6%
Cc1cc([N+](=O)[O-])cnc1Cl | -14.1% | -22.2% | -11.6% | -15.9% | 12% | -16.8%
Cc1ncc([N+](=O)[O-])n1CC[N+](C)([O-])CCCCn1ccnc1[N+](=O)[O-] (configuration not stated) | 16.9% | -20.6% | 20.6% | -41.5% | -3.95% | -9%
CCOC(C)Oc1ccccc1 (configuration not stated) | 35.5% | -8.6% | 20.4% | 15.4% | -28.1% | 16.4%
c1ccc(C2OC3C4COC(O4)C3O2)cc1 (configuration not stated) | -24.7% | -19.9% | -15.4% | -19.1% | -1.75% | -9.7%
Cc1ccc(C(=O)N/N=C/c2ccccc2Cl)cc1 | -3.15% | 49.1% | 33.8% | -20.4% | 34.9% | 26.6%
CC(=O)Nc1cc2c(cc1Br)Cc1cc(Br)ccc1-2 | -4.15% | -4.1% | -8.2% | -4.5% | 1.1% | -14.2%
CC(Sc1ccccn1)C(=O)c1ccccc1 (configuration not stated) | -1.55% | -6.75% | -4.05% | -52.5% | -9.05% | 1.2%
COc1cc(C(=O)Oc2c(C#N)sc3c2c(=O)n(-c2ccccc2)c(=S)n3-c2ccccc2)cc(OC)c1OC | 22.8% | 3.2% | 12.1% | 10.2% | 21.9% | 20.5%
